Results filed as inconclusive are left out. The source made the active and inactive calls. The call rests on the fitted dose curve; in most records, active means well fitted inhibition curve with a large enough effect; inconclusive means small, poorly fitted or top-dose-only effect; inactive means flat fitted curve, though single readings scatter.
How the values were obtained:
Assay in all cases: Cytotoxic Profiling of Annotated Libraries Using Quantitative High-Throughput Screening (AID 1296008); further: nearly all actives have a fitted effect of over 60% in size
Conditions in all cases: Five cell lines viability, CellTiter-Glo ATP luminescence, 48-72 h; max response: active compounds read low
CRL-7250 = system: CRL-7250
Method in brief: (§1)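 Compounds were pin-transferred onto cells and incubated 48 or 72 hr at 37 degree Celsius, 95% humidity. CellTiter-Glo was added, plates sat 10 min at room temperature, then ATP-coupled luminescence was imaged as the viability read-out.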

HEK293 = system: HEK293
Method in brief: as §1

HaCat = system: HaCat
Method in brief: as §1

KB-3-1 = system: KB-3-1
Method in brief: as §1

NIH3T3 = system: NIH3T3
Method in brief: as §1
On the % scale 0 is the no-effect control and ±100 the full control effect; potency means the concentration at half of the fitted maximal effect.

C=C1C(=O)OC[C@H]2C(C(=O)O)=CC3CC(C)(C)C[C@@]132 (stereo not given in full)
inactive: outcome (CRL-7250) | max response (HEK293) 4.17% | outcome (HaCat) | outcome (KB-3-1) | outcome (NIH3T3)

OC[C@H]1O[C@@H](OCc2ccccc2)[C@H](O[C@@H]2OC[C@@H](O)[C@H](O)[C@H]2O)[C@@H](O)[C@@H]1O
inactive: outcome (CRL-7250) | max response (HEK293) 0.407% | outcome (HaCat) | outcome (KB-3-1) | outcome (NIH3T3)

CCCC(C(=O)O)c1c(C)nc2ccc(Cl)cc2c1-c1ccccc1 (stereo not given)
inactive: max response (CRL-7250) 3.26% | max response (HEK293) -5.83% | outcome (HaCat) | max response (KB-3-1) 2.25% | max response (NIH3T3) 1.27%

CC1=C2C3OC(=O)C(C)C3(O)CCC2(C)CCC1 (stereo not given)
inactive: max response (CRL-7250) 4.24% | max response (HEK293) 2.89% | max response (HaCat) 0.93% | max response (KB-3-1) 2.02% | outcome (NIH3T3)

COc1ccccc1N1CCN(CCCCNC(=O)c2ccc(-c3cscn3)cc2)CC1
active: Potency (HEK293) 20.6 µM
inactive: max response (CRL-7250) -3.11% | outcome (HaCat) | max response (KB-3-1) -12.5% | max response (NIH3T3) 1.48%

C=C[C@]1(C)C[C@@H](OC(=O)CSC2C[C@H]3CC[C@@H](C2)N3C)[C@]2(C)[C@H](C)CC[C@]3(CCC(=O)[C@H]32)[C@@H](C)[C@@H]1O (stereo not given in full)
active: Potency (HEK293) 1.46 µM
inactive: max response (CRL-7250) -0.484% | outcome (HaCat) | max response (KB-3-1) -17.7% | outcome (NIH3T3)

OC[C@@]1(O)CO[C@H](OC[C@H]2O[C@@H](OCCc3ccccc3)[C@H](O)[C@@H](O)[C@@H]2O)[C@@H]1O
inactive: max response (CRL-7250) -3.48% | max response (HEK293) -5.84% | outcome (HaCat) | max response (KB-3-1) -0.728% | max response (NIH3T3) 5%

CCOC(=O)C(CCc1ccccc1)NC1CCCN2CCCC(C(=O)O)N2C1=O (stereo not given)
inactive: max response (CRL-7250) 2.69% | outcome (HEK293) | max response (HaCat) 1.44% | max response (KB-3-1) 2.78% | max response (NIH3T3) 0.311%

CCC1OC(=O)C(C)CC(C)C(=O)/C(C)=C/C(C)C(=O)/C=C/C1(C)O (stereo not given)
inactive: outcome (CRL-7250) | max response (HEK293) -3.54% | outcome (HaCat) | max response (KB-3-1) 8.38% | outcome (NIH3T3)

Nc1nc(COC(=O)c2ccc([N+](=O)[O-])cc2)nc(Nc2ccccc2)n1
inactive: max response (CRL-7250) -7.38% | max response (HEK293) -16.5% | max response (HaCat) -9.19% | max response (KB-3-1) -4.58% | outcome (NIH3T3)

CC(C)(C)NS(=O)(=O)c1ccc(-c2ccc3[nH]nc(N)c3c2)cc1
inactive: max response (CRL-7250) -6.71% | max response (HEK293) -2.12% | max response (HaCat) -19% | max response (KB-3-1) 8.07% | outcome (NIH3T3)

CC(=O)O[C@@H](C[C@@H]1C=C(C)C(=O)O1)[C@H](C)[C@H]1CCC2[C@@]3(C)CC[C@H](O[C@@H]4O[C@H](CO)[C@@H](O)[C@H](O)[C@H]4O[C@@H]4O[C@@H](C)[C@H](O)[C@@H](O)[C@H]4O)C(C)(C)C3CC[C@@]2(C)[C@@]12COC(=O)C2 (stereo not given in full)
inactive: outcome (CRL-7250) | max response (HEK293) -15.8% | outcome (HaCat) | max response (KB-3-1) 1.23% | outcome (NIH3T3)

CN(C)CC(c1ccc(O)cc1)C1(O)CCCCC1 (stereo not given)
inactive: max response (CRL-7250) 2.79% | max response (HEK293) 2.78% | max response (HaCat) -0.565% | outcome (KB-3-1) | outcome (NIH3T3)

C/C(=C\CC[C@H](CO)[C@@H]1CC[C@]2(C)C3=C(CC[C@@]12C)[C@@]1(C)CCC(=O)C(C)(C)C1CC3)C(=O)O (stereo not given in full)
inactive: max response (CRL-7250) -4.82% | max response (HEK293) -7.09% | outcome (HaCat) | max response (KB-3-1) 6.51% | max response (NIH3T3) -2.55%

CC(C(=O)Nc1cc(C#N)ccc1CCCC(=O)O)c1ccc(F)c2ccccc12 (stereo not given)
inactive: max response (CRL-7250) -4.54% | max response (HEK293) -6.85% | max response (HaCat) -4.32% | max response (KB-3-1) 5.51% | outcome (NIH3T3)

COc1cc(Nc2nc3ccccc3nc2NS(=O)(=O)c2cccc(NC(=O)c3ccc(C)c(OC)c3)c2)cc(OC)c1
inactive: max response (CRL-7250) -4.07% | max response (HEK293) -14.5% | outcome (HaCat) | max response (KB-3-1) -12.1% | outcome (NIH3T3)

COc1ccc(/C=C/C(=O)O[C@@H]2[C@@H](O)[C@@H](O)[C@H](O[C@H]3[C@@H]4C=CO[C@@H](O[C@@H]5O[C@H](CO)[C@@H](O)[C@H](O)[C@H]5O)[C@@H]4[C@@]4(CO)O[C@@H]34)O[C@H]2C)cc1
inactive: max response (CRL-7250) -8.85% | max response (HEK293) -4.15% | outcome (HaCat) | max response (KB-3-1) 1.26% | max response (NIH3T3) 0.471%

CC1(C)CC[C@]2(C(=O)O[C@@H]3O[C@H](CO)[C@@H](O)[C@H](O)[C@H]3O)CC[C@]3(C)C(=CCC4[C@@]5(C)CC[C@H](O[C@@H]6O[C@H](C(=O)O)[C@@H](O[C@@H]7O[C@H](CO)[C@@H](O)[C@H](O)[C@H]7O)[C@H](O)[C@H]6O)C(C)(C)C5CC[C@]43C)C2C1 (stereo not given in full)
inactive: max response (CRL-7250) -9.08% | max response (HEK293) 3.3% | outcome (HaCat) | outcome (KB-3-1) | max response (NIH3T3) 3.38%
